# Results as given in PubChem BioAssay (NCATS).
# Test: qHTS profiling of the MIPE4 collection as inhibitors of Plasmodium falciparum (DD2) proliferation (Rep 2) (AID 743346)
# Details: P. falciparum Dd2 in erythrocytes, SYBR Green DNA, 72 h; at 28.5 µM unless noted
# Description: Plasmodium falciparum is a virulent malarial parasite that kills 1-2 million people worldwide each year. Transmitted by mosquitoes, the sporozoite form of the parasite enters the blood stream to infect hepatocytes, where they become merozoites that infect red blood cells (erythrocytes). Within erythrocytes, merozoites begin a […] cycle of growth and division, after which the parasite is released to infect new red blood cells. Gametocytes, which form within erythrocytes as well, circulate in the bloodstream and are ingested by the mosquito, thereby completing the life cycle. To profile malarial isolates for differential chemical responses and to identify inhibitors of malarial growth, an assay that measures P. falciparum growth and replication within erythrocytes was employed. This assay uses a DNA binding fluorescent dye (SYBR Green) to detect parasite DNA following cell lysis. Because mature erythrocytes lack DNA, only Plasmodium-derived DNA is detected.
# The SYBR Green viability assay was adapted from a method described previously (Plouffe et al., 2008). For screening 3 ul culture medium was dispensed into 1536 well black clear bottom plates (Aurora Biotechnologies) using a Multidrop Combi (Thermo Fisher Scientific Inc.), 23 nL compounds in DMSO were added by a pin tool (Kalypsys), and 5 ul of erythrocytes infected with P. falciparum (0.3% parasitemia, 2.5% hematocrit final concentration) were added. The plates were incubated at 37 C in a humidified incubator in 5% CO2 for 72 h, and 2 ul lysis buffer (20 mM Tris HCl, 10 mM EDTA, 0.16% saponin, 1.6% triton X, 10X SYBR Green I supplied as 10,000X […] by Invitrogen) was added to each well. The plates were mixed for 25 sec with gentle shaking and incubated overnight at room temperature in the dark. The following morning, fluorescence intensity at 485(14) nm excitation and 535(25) nm emission wavelengths was measured on an EnVision (Perkin Elmer) plate reader. Plate reads were normalized relative to the control inhibitor (0.29 uM artemisinin) and vehicle (DMSO) wells present on each plate and then corrected by an algorithm using vehicle-only control plates at the beginning and end of the compound plate stack.
row,SMILES,"parasite growth, % of control (lower = inhibition)"
1,CCCNCC(O)COc1ccccc1C(=O)CCc1ccccc1 (stereo not given),15.6%
2,CS(=O)(=O)Nc1ccc([N+](=O)[O-])cc1Oc1ccccc1,84.4%
3,CC(CCc1ccc(O)cc1)NCCc1ccc(O)c(O)c1 (stereo not given),62.7%
4,COC(=O)Nc1nc2ccc(C(=O)c3cccs3)cc2[nH]1,91.6%
5,COc1nc(C)nc(Cl)c1NC1=NCCN1,92.6%
6,CN1CCN(CCCN2c3ccccc3Sc3ccc(Cl)cc32)CC1,28.4%
7,Clc1ccc(C(c2ccccc2Cl)C(Cl)Cl)cc1 (stereo not given),54.8%
8,CC(C)(Oc1ccc(C2CC2(Cl)Cl)cc1)C(=O)O (stereo not given),92.2% [at 57.5 µM]
9,NCCS(=O)(=O)O,90.9%
10,Nc1ccn([C@H]2CC[C@@H](CO)O2)c(=O)n1,74.1%
11,CC(C)NCC(O)COc1ccc(CCOCC2CC2)cc1 (stereo not given),46.9%
12,NCCc1cnc[nH]1,109%
13,COc1cc2nc(N3CCN(C(=O)c4ccco4)CC3)nc(N)c2cc1OC,8.89%
14,CN1CCN2c3ccccc3Cc3ccccc3C2C1 (stereo not given),44.9%
15,CC1(C)O[C@H]2CC(=O)OC[C@]23[C@H]2CC[C@@]4(C)[C@H](c5ccoc5)OC(=O)[C@H]5O[C@]54[C@]2(C)C(=O)C[C@@H]13,82%
16,Fc1ccc([C@@H]2CCNC[C@H]2COc2ccc3c(c2)OCO3)cc1,34.6%
17,Cn1cnc2c1c(=O)[nH]c(=O)n2C,25.4%
18,C[C@H]1c2cccc(O)c2C(O)=C2C(=O)[C@]3(O)C(O)=C(C(N)=O)C(=O)[C@@H](N(C)C)[C@@H]3[C@@H](O)[C@@H]21,14.3%
19,CN(C)CCCN1c2ccccc2CCc2ccc(Cl)cc21,24.6%
20,CN(C)C(=N)N=C(N)N,85.6%

row,SMILES,"parasite growth, % of control (lower = inhibition)"
1,Cn1ccc2cc3c(cc21)CCN3C(=O)Nc1cccnc1,13.8%
2,N[C@@H](Cc1c[nH]c2ccc(O)cc12)C(=O)O,132%
3,CNCCCC12CCC(c3ccccc31)c1ccccc12,21.9%
4,C[C@@H]1CC(=O)NN=C1c1ccc(NN=C(C#N)C#N)cc1,33.2%
5,CN1CCC(=C2c3ccccc3C=Cc3ccccc32)CC1,35.3%
6,CN(CCOc1ccc(NS(C)(=O)=O)cc1)CCc1ccc(NS(C)(=O)=O)cc1,119%
7,CCOC(=O)C(C)(C)Oc1ccc(Cl)cc1,78%
8,Nc1nnc(-c2cccc(Cl)c2Cl)c(N)n1,104%
9,Clc1ccc2c(c1)C(N1CCNCC1)=Nc1ccccc1O2,27.9%
10,CC#C[C@]1(O)CC[C@H]2[C@@H]3CCC4=CC(=O)CCC4=C3[C@@H](c3ccc(N(C)C)cc3)C[C@@]21C,11.9%
11,COc1cc2nc(N(C)CCCNC(=O)C3CCCO3)nc(N)c2cc1OC (stereo not given),63%
12,CC(COc1ccccc1)N(CCCl)Cc1ccccc1 (stereo not given),27%
13,Cc1cn([C@H]2C=C[C@@H](CO)O2)c(=O)[nH]c1=O,140% [at 57.5 µM]
14,CC(=O)OCC(CCn1cnc2cnc(N)nc21)COC(C)=O,91.8%
15,CC(C)NCC(O)c1ccc(O)c(O)c1 (stereo not given),9.11%
16,O=c1c(-c2ccc(O)cc2)coc2cc(O)cc(O)c12,57.2%
17,COc1cc2nc(N3CCN(C(=O)C4COc5ccccc5O4)CC3)nc(N)c2cc1OC (stereo not given),11.1%
18,COc1ccc2c(c1)c(CC(=O)O)c(C)n2C(=O)c1ccc(Cl)cc1,127%
19,CC(C)(C)C(=O)Oc1ccc(S(=O)(=O)Nc2ccccc2C(=O)NCC(=O)O)cc1,91.4%
20,O=C(c1ccc(F)cc1)C1CCN(CCn2c(=O)[nH]c3ccccc3c2=O)CC1,104%
